TDP1 cell CPT = growth inhibition of DT40 Tdp1-/-;hTDP1 cells with camptothecin (screen for TDP1 inhibitors). chicken DT40 Tdp1-/-;hTDP1 cells + 20 nM CPT, ATP luminescence, 48 h. Potency, µM (titrated, usually from 46.2 µM), inactives show top-dose activity change, negative = growth inhibition, hits mostly inhibitors. hit rate 12% among 420,000. AID 686979; also: potency is read from the fitted curve at half-maximal effect; nearly all actives have a fitted effect of over 55% in size
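Chicken DT40 Tdp1-/- cells complemented with human TDP1, 400 cells/well, exposed to compounds plus 20 nM camptothecin for at least 48 h at 37 C; viability read as ATP content by CellTiter-Glo luminescence.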
Giardia kill = Giardia lamblia killing; activity change, % at 7.66 µM, hits read low; Giardia lamblia trophozoite viability; AID 540267; hit rate 0.15% among 340,000; in the data active = activity change below about -80%; inconclusive = between about -30% and that limit;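 also: parasites exposed to compound for two days anaerobically before the ATP read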
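Each well holds 100 Giardia trophozoites and compound. After two days (48 hrs) at 37 deg C in anaerobic conditions, ATP is quantified by luminescence.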
DT40 TDP1 no CPT = qHTS for Inhibitors of human tyrosyl-DNA phosphodiesterase 1 (TDP1): qHTS in cells in absence of CPT; DT40 Tdp1-/- hTDP1 cells, no CPT, ATP luminescence, 48 h; Potency, µM (top dose mostly 46.2 µM), without a hit: at the top dose activity change, negative = growth inhibition, hits mostly inhibitors; hit rate 15% among 420,000; AID 686978, 2013; also: potency is read from the fitted curve at half-maximal effect; nearly all actives have a fitted effect of over 55% in size
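Stably hTDP1-transfected Tdp1-null chicken DT40 cells were treated with library compounds minus camptothecin and grown for at least 48 hr at 37 °C, after which cellular ATP was quantified by luminescence.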
ELG1 DNA repair = blocks ELG1-dependent DNA repair in HEK293T cells. HEK293T ELG1-luciferase reporter, luminescence, 16 h; DNA damage induced by 5-fluorouridine. Potency, µM (top dose mostly 46.1 µM), without a hit: at the top dose activity change, negative = inhibition, usual class: inhibitors. hit rate 2.3% among 330,000; also: potency is read from the fitted curve at half-maximal effect; nearly all actives have a fitted effect of over 55% in size
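Step one: seed 2,000 cells per well. Step two: pin-transfer compound or DMSO alongside 5-fluorouridine. Step three: incubate 16 hr, 37 °C, 5% CO2. Step four: add ONE-Glo, wait 30 min, read luminescence.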
TDP1 block = inhibitors of human tyrosyl-DNA phosphodiesterase TDP1. hit rate 0.28% among 350,000. recombinant TDP1, AlphaScreen DNA substrate cleavage. Q9NUW8. AID 485290. Potency, µM (highest dose often 130 µM), inactives show top-dose activity change, negative = inhibition, actives largely listed as inhibitors; also: potency is read from the fitted curve at half-maximal effect; nearly all actives have a fitted effect of over 40% in size
Target sequence (Q9NUW8 whole entry, looked up): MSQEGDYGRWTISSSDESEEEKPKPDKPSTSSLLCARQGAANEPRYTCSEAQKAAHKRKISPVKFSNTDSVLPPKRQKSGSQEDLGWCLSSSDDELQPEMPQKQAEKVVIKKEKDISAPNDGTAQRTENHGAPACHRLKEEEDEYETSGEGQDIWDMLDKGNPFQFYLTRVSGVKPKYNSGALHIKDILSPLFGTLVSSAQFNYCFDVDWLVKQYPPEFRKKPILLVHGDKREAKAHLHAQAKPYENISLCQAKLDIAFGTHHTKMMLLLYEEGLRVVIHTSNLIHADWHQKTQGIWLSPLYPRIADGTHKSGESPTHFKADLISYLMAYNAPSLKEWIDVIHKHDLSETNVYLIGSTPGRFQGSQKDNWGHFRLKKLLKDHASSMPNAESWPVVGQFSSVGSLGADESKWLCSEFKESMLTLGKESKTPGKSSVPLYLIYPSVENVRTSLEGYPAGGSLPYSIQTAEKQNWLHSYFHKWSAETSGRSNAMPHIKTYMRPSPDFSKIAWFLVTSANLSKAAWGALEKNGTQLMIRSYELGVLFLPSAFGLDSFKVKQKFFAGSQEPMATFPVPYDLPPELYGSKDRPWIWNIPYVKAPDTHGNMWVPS
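E. coli-derived human Tdp1, 1 nM final. Cpd preinc 15 min RT; substrate 15 nM final, 5 min RT; AS bead mix 10 ug/ml final, 10 min RT. Signal loss = tyrosine-FITC cleavage. No-enzyme wells = max signal.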
IL-1B inflam inh = inflammasome signaling inhibition, IL-1 beta readout | THP-1 LPS/ATP IL-1B secretion, AlphaLISA, 16 h; active compounds read low | activity change, % at 57.5 µM | hit rate 4.7% among 360,000; in the data active = activity change below about -50%; inconclusive = mostly about -30% to -49%
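Secreted IL-1B measured by AlphaLISA bead assay after 16 h compound exposure of THP-1 cells; compounds (final up to 57.5 uM) added 1 h before LPS (250 ng/mL) and ATP (1.25 mM) stimulation; lower signal means less secretion.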
Active calls of the source: *; ? = inconclusive; . = no result given; [ ] = dose if it differs, or a comment. Rows were chosen to be rich in hits. Some 19% of all compounds tested hit in one or more screens of this group. Unless noted, calls follow the shape of the dose curve; as a rule, active = well fitted curve in the direction sought with a large enough effect; inconclusive = small, poorly fitted or top-dose-only effect, or another doubt; inactive = no such curve, though single readings can be large; an effect the other way counts as inactive or inconclusive. % is scaled to controls: 0 for no effect and ±100 for the full control effect.

SMILES	TDP1 cell CPT	Giardia kill	DT40 TDP1 no CPT	ELG1 DNA repair	TDP1 block	IL-1B inflam inh
COC(=O)c1c(-c2cc(OC)cc(OC)c2)sc2ccc(OC)cc12	?	?	?	-2%	-12%	-17
CCOc1ccc(-n2nc3c(SCCN4CCCC4)nnc(C)c3c2C)cc1	1%	-6	-25%	-7%	5%	-97*
Cc1cc(-n2c(C)cc(C(=O)CSc3nnc4sc5ccccc5n34)c2C)no1	16µM*	-16	?	6%	2%	25
CC(C)(C)C1CCc2c(sc(NC(=O)c3ccc(Cl)cc3)c2C(=O)NCc2ccco2)C1 (stereo unspecified)	-5%	.	-16%	.	.	.
COc1ccc(CCNC(=O)c2cccc(S(=O)(=O)N3CCCC3)c2)cc1OC	?	9	?	-6%	1%	15
CCCCN1CC(=O)N2[C@@H]3c4cc(OC)ccc4OC[C@@H]3[C@H](C(=O)OCC)[C@]2(C)C1=O	-9%	-15	?	.	.	-2
FC(F)(F)c1nc(N2CCCC2)ncc1-c1nnnn1-c1ccccc1	16µM*	-1	23µM*	-17%	-4%	-19
NS(=O)(=O)c1ccc(-c2ccc(/C=C3\C(=O)Nc4ccccc43)o2)cc1	.	.	.	16%	.	.
O=C(NC(=S)Nc1cccc(Cl)c1N1CCOCC1)c1cccs1	?	7	26µM*	?	4%	2
COc1cccc(-c2oc3ccccc3c(=O)c2O)c1	27µM*	.	27µM*	.	9%[56.1 µM]	.
C=CCSc1nnc2n(CCc3ccccc3)c(=O)c3c4c(sc3n12)COC(C)(C)C4	23µM*	5	?	-15%	-2%	-12
CCCCCCCCN1C(=O)[C@H](CC(=O)NCCCCc2ccccc2)C[C@@]2(C(=O)OC)CC(C)(C)CC=C12	16µM*	.	21µM*	.	.	16
N#Cc1ccccc1Sc1ccccc1N	-1%	-11	-1%	16%	2%	-9
Cc1ccc(NC(=O)C(Cc2c[nH]c3ccccc23)NC(=O)OCC(C)C)cc1 (stereo unspecified)	18µM*	.	23µM*	.	7%	.
CCOc1ccc(CNC(=O)CCCn2nc(C)c3c(C)n(-c4ccc(C)cc4)nc3c2=O)cc1	?	-4	?	-17%	-7%	?
CSc1ncc2c(=O)[nH]c(-c3ccccc3)nc2n1	2%	-30	-10%	5%	.	-74*
COc1ccc(CN2CCNC(=O)C2CC(=O)NCc2cn3ccc(C)cc3n2)c(OC)c1 (stereo unspecified)	3%	5	-11%	-3%	5%	-17
Cc1ccc(S(=O)(=O)N[C@H]2COC(=O)C/C=C\[C@@H](C)[C@H](NS(=O)(=O)c3ccc(C)cc3)COC(=O)C/C=C\[C@H]2C)cc1	.	.	.	.	6%[21 µM]	.
CC(O)[C@H]1CC[C@H]2[C@@H]3CC[C@H]4C[C@H](O)CC[C@]4(C)[C@H]3[C@H](O)C[C@]12C (stereo partly specified)	-34%	?	-13%	0%	.	-1
CCn1nnc(NC(=O)C(C)Oc2ccc(Cl)cc2Cl)n1 (stereo unspecified)	-24%	-25	-26%	-3%	1%	-6
CCc1cnc2c(c1SCC(=O)NCc1ccccc1)c(=O)n(C)c(=O)n2C	12µM*	.	?	.	3%	.
COC(=O)C1=CN(c2ccc(F)cc2)C(N)=C(C#N)C1c1ccccc1 (stereo unspecified)	?	.	21µM*	.	.	0
COc1ccccc1C(=O)NNc1ncc(C)s1	?	36	?	9%	7%	-2
O=C1CCc2cc(NS(=O)(=O)c3ccc([N+](=O)[O-])cc3)cc3c2N1CC3	-6%	-10	-8%	12%	-1%	26
O=C(/C=C/c1ccco1)NC(=S)Nc1ccccc1N1CCOCC1	-24%	-4	?	13%	8%	5
CN1/C(=C\C=Nc2cc(S(=O)(=O)N3CCOCC3)ccc2N2CCOCC2)C(C)(C)c2ccccc21	?	15	21µM*	-14%	0%	-6
CNc1cccccc1=S	3.3µM*	-1	4.6µM*	9%	3.5µM*	8

Screening data (PubChem)
